Records with an inconclusive call do not appear. The source made the active and inactive calls. The call rests on the fitted dose curve; in most records, active means well fitted curve in the direction sought with a large enough effect in the repeat runs; inconclusive means weak or mixed curves; inactive means no such curve, though single readings can be large; an effect the other way counts as inactive or inconclusive.
Legend:
[1] = qHTS RealTime-Glo MT Cell Viability Assay in HepG2 cells - 24 hour (AID 1224867); further: nearly all actives have a fitted effect of over 50% in size
How it was run: (§1)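 Compound treatment began 5 h after plating HepG2 cells (600/well) with NanoLuc luciferase and prosubstrate. Plates stayed at 37 C for 40 h; luminescence was captured at six time points, 0 h through 40 h.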

[2] = qHTS RealTime-Glo MT Cell Viability Assay in HEK293 cells - 32 hour (AID 1224868); further: top concentration of the series differs between compounds; nearly all actives have a fitted effect of over 50% in size
How it was run: (§2)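 Quantitative high-throughput screen of the Tox21 10K library in HEK293: cells and RealTime-Glo reagents plated together, compound added at 5 h, luminescence monitored through 40 h at 37 C.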

[3] = A CellTox Green Cytotoxicity Assay to monitor cytotoxicity in HEK293 cells - 0 hour (AID 1224869); further: nearly all actives have a fitted effect of over 50% in size
How it was run: (§3)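 Dead-cell fluorescence measured kinetically: asymmetric cyanine dye, HEK293, 600 cells/well, 5 h settle, 23 nL cpd/DMSO, 37 C, reads 0–40 h every 8 h.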

[4] = qHTS RealTime-Glo MT Cell Viability Assay in HepG2 cells - 40 hour (AID 1224870); further: nearly all actives have a fitted effect of over 50% in size
How it was run: (§4)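 Real-time viability: cells seeded at 600 per well together with NanoLuc and cell-permeant prosubstrate, compounds added after 5 h incubation. Luminescence tracked at 0, 8, 16, 24, 32 and 40 h of exposure.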

[5] = A CellTox Green Cytotoxicity Assay to monitor cytotoxicity in HEK293 cells - 40 hour (AID 1224871); further: nearly all actives have a fitted effect of over 45% in size
How it was run: as §3

[6] = qHTS RealTime-Glo MT Cell Viability Assay in HEK293 cells - 16 hour (AID 1224872)
How it was run: as §2

[7] = qHTS RealTime-Glo MT Cell Viability Assay in HepG2 cells - 8 hour (AID 1224873); further: nearly all actives have a fitted effect of over 55% in size
How it was run: as §4

[8] = qHTS RealTime-Glo MT Cell Viability Assay in HEK293 cells - 40 hour (AID 1224874); settings: RealTime-Glo luminescence; max response: active compounds read low; further: nearly all actives have a fitted effect of over 50% in size
How it was run: (§5)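 600 HEK293 cells per well, dispensed already mixed with RealTime-Glo MT reagents. Compound dosing came 5 h later. The same wells were read for luminescence at 0, 8, 16, 24, 32 and 40 h of exposure at 37 C.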

[9] = A CellTox Green Cytotoxicity Assay to monitor cytotoxicity in HEK293 cells - 24 hour (AID 1224875); further: series mostly up to about 77 µM; nearly all actives have a fitted effect of over 45% in size
How it was run: as §3

[10] = A CellTox Green Cytotoxicity Assay to monitor cytotoxicity in HepG2 cells - 16 hour (AID 1224876); further: nearly all actives have a fitted effect of over 45% in size
How it was run: (§6)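 First, HepG2 cells (600/well) mixed with reagent were plated; second, after 5 h at 37 C they received compounds via pintool; third, fluorescence was measured at 0 h through 40 h at 8 h intervals.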

[11] = qHTS RealTime-Glo MT Cell Viability Assay in HepG2 cells - 32 hour (AID 1224877); further: nearly all actives have a fitted effect of over 55% in size
How it was run: as §1

[12] = A CellTox Green Cytotoxicity Assay to monitor cytotoxicity in HepG2 cells - 40 hour (AID 1224879); further: nearly all actives have a fitted effect of over 40% in size
How it was run: as §6

[13] = qHTS RealTime-Glo MT Cell Viability Assay in HEK293 cells - 0 hour (AID 1224880); further: top concentration of the series differs between compounds; nearly all actives have a fitted effect of over 45% in size
How it was run: as §5

[14] = A CellTox Green Cytotoxicity Assay to monitor cytotoxicity in HEK293 cells - 32 hour (AID 1224881); further: nearly all actives have a fitted effect of over 40% in size
How it was run: as §3

[15] = A CellTox Green Cytotoxicity Assay to monitor cytotoxicity in HepG2 cells - 0 hour (AID 1224882); further: nearly all actives have a fitted effect of over 35% in size
How it was run: as §6

[16] = A CellTox Green Cytotoxicity Assay to monitor cytotoxicity in HepG2 cells - 32 hour (AID 1224883); further: nearly all actives have a fitted effect of over 50% in size
How it was run: as §6

[17] = A CellTox Green Cytotoxicity Assay to monitor cytotoxicity in HEK293 cells - 8 hour (AID 1224884); further: nearly all actives have a fitted effect of over 35% in size
How it was run: as §3

[18] = qHTS RealTime-Glo MT Cell Viability Assay in HepG2 cells - 16 hour (AID 1224885); further: nearly all actives have a fitted effect of over 50% in size
How it was run: as §1

[19] = A CellTox Green Cytotoxicity Assay to monitor cytotoxicity in HepG2 cells - 24 hour (AID 1224878); further: nearly all actives have a fitted effect of over 45% in size
How it was run: as §6
On the % scale 0 is the no-effect control and ±100 the full control effect.

FC(F)(F)/C(=N\OCC1OCCO1)c1ccc(Cl)cc1
inactive: outcome [1] | Potency [2] | Potency [3] | outcome [4] | Potency [5] | Potency [6] | outcome [7] | max response [8] 3.42% | Potency [9] | Potency [10] | outcome [11] | Potency [12] | outcome [13] | Potency [14] | Potency [15] | Potency [16] | Potency [17] | outcome [18]

CCCCCC1Nc2cc(C(F)(F)F)c(S(N)(=O)=O)cc2S(=O)(=O)N1 (centres undefined)
inactive: outcome [1] | Potency [2] | Potency [3] | outcome [4] | Potency [6] | outcome [7] | max response [8] -1.2% | Potency [9] | Potency [10] | outcome [11] | Potency [19] | Potency [12] | outcome [13] | Potency [14] | Potency [15] | Potency [16] | Potency [17] | outcome [18]

CN[C@@H]1[C@H](O)[C@H](NC)[C@H]2O[C@@]3(O)C(=O)C[C@@H](C)O[C@H]3O[C@@H]2[C@H]1O
inactive: outcome [1] | Potency [2] | Potency [3] | outcome [4] | Potency [6] | outcome [7] | max response [8] -13.7% | Potency [9] | Potency [10] | outcome [11] | Potency [19] | Potency [12] | outcome [13] | Potency [14] | Potency [15] | Potency [16] | Potency [17] | outcome [18]

From PubChem BioAssay (Tox21)
